Bioassay records (PubChem BioAssay)
L3MBTL1 block: inhibitors of human L3MBTL1; AlphaScreen L3MBTL1–H3K9me1 peptide binding; Potency, µM (highest dose often 57.1 µM), without a hit: at the top dose activity, negative = inhibition, actives largely listed as inhibitors; 0.66% of 230,000 active; AID 485360; note: potency is the fitted concentration of half-maximal effect; % is set by controls: 0 for no effect and ±100 for the full control effect; nearly all actives have a fitted effect of over 60% in size
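AlphaScreen assay: L3MBTL1 (50 nM final) was preincubated 30 min at room temperature with biotinylated H3(1-15)K9me1 peptide (75 nM final), then 30 min with library compounds; streptavidin donor and nickel chelate acceptor beads (10 ug/mL final) added, 30 min dark.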
PI5P4Ka inh: blocks human PI5P4K alpha kinase activity; P48426; PI5P4Kalpha enzyme, ADP-Glo luminescence, 60 min; hits give low values; max response, %; 1.2% of 330,000 active; AID 652105; active = max response of -50% or lower; inconclusive = between -30% and -50%; inactive = -30% or higher; note: value at the top dose of about 77 µM; % is set by controls: 0 for no effect and ±100 for the full control effect
Target sequence (P48426 whole entry, looked up): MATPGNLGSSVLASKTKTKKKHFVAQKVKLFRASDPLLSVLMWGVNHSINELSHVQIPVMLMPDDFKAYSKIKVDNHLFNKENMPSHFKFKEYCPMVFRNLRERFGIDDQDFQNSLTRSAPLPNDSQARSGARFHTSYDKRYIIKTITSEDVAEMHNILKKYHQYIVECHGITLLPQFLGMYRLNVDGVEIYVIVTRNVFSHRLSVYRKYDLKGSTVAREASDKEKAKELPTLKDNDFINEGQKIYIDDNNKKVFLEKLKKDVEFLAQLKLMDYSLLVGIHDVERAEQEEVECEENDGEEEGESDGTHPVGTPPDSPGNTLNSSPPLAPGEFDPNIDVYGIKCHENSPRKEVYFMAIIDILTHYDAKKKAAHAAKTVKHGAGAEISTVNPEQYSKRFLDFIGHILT
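ADP-Glo luminescence end-point after a 60 min room-temperature kinase reaction. PI5P4Kalpha and substrate in HEPES pH 7.4 buffer with EGTA, 0.1% CHAPS and 5% DMSO; ATP at 5 microM final.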
BAZ2B block: blocks human BAZ2B. Q9UIF8. AlphaScreen BAZ2B-H3K14Ac peptide displacement. Potency, µM (series often up to 114 µM), without a hit: at the highest dose activity change, negative = inhibition, usual class: inhibitors. 4.4% of 360,000 active; note: potency is the fitted concentration of half-maximal effect; % is set by controls: 0 for no effect and ±100 for the full control effect; nearly all actives have a fitted effect of over 60% in size
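Compounds, titrated to a top concentration of 110 uM, were incubated 30 min at room temperature with preformed BAZ2B/acetyl-K14 H3 peptide complex (50 nM each). Proximity signal was measured by AlphaScreen after 20 min with beads.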
JMJD2A Tudor: blocks the human JMJD2A Tudor domain. AID 504339. AlphaScreen JMJD2A-Tudor / H3K4me3 peptide binding. Potency, µM (titrated, usually from 114 µM), inactives show at the top dose activity change, negative = inhibition, actives largely listed as inhibitors. 4.4% of 390,000 active; note: potency is the fitted concentration of half-maximal effect; % is set by controls: 0 for no effect and ±100 for the full control effect; nearly all actives have a fitted effect of over 50% in size
G9a block: inhibitors of human histone lysine methyltransferase G9a; 8.8% of 350,000 active; Q96KQ7; AID 504332; G9a H3K9 monomethylation, AlphaScreen, 2 h; Potency, µM (highest dose often 102 µM), for inactives: top-dose activity, negative = inhibition, hits mostly inhibitors; note: potency is the fitted concentration of half-maximal effect; % is set by controls: 0 for no effect and ±100 for the full control effect; nearly all actives have a fitted effect of over 75% in size
Target sequence (Q96KQ7 913-1193 limits assumed): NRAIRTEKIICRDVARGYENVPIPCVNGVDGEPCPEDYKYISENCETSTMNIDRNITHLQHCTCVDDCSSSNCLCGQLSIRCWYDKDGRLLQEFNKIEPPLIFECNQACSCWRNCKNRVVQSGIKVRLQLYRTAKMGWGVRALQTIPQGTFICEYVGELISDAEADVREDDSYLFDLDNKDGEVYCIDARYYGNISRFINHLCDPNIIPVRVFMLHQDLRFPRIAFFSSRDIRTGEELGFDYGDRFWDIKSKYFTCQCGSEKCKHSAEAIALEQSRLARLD
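Enzyme 20 nM + cpd, 15 min RT; add b-H3K9 pep 500 nM / SAM 20 uM; 2 h RT; anti-H3K9me1 Ab 0.5 ug/mL + SA donor / anti-rabbit acceptor beads 20 ug/mL each, 10 min; AlphaScreen read.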
HP1b chromo inh: blocks HP1-beta chromodomain binding to methylated histone tails; AID 540317; 0.56% of 390,000 active; P83916; AlphaScreen HP1-beta / biotin-H3K9me3 peptide binding; Potency, µM (titrated, usually from 114 µM), for the others: at the top dose activity change, negative = inhibition, most hits filed as inhibitors; note: potency is the fitted concentration of half-maximal effect; nearly all actives have a fitted effect of over 70% in size
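AlphaScreen: HP1-beta (50 nM) preformed 30 min with biotin-H3(1-18)K9me3 peptide (50 nM) in PBS pH 7.4, 0.01% Tween-20. Compound added for 30 min at RT, then streptavidin donor/nickel chelate acceptor beads (10 ug/mL) for 30 min.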
An asterisk follows results filed as active; ? = inconclusive; · = not tested or not shown; [ ] = another dose, or the depositor's remark. Only some compounds are listed: those with a hit (about 11% of all), similar ones and a draw of the others. Unless noted, calls come from the whole dose curve; as a rule, active = well fitted inhibition curve with a large enough effect; inconclusive = small, poorly fitted or top-dose-only effect; inactive = no such curve, though single readings can be large or run the other way.

SMILES	L3MBTL1 block	PI5P4Ka inh	BAZ2B block	JMJD2A Tudor	G9a block	HP1b chromo inh
CCN1/C(=C\C(=S)Nc2ccccc2)Sc2ccccc21	-6.3%	-11.0	?	25.1µM*	?	?
O=C(N/N=C/c1ccc2c(c1)OCO2)c1ccc2c(c1)OCCO2	-3.6%	0.1	1.3%	-12.0%	4.6%[59 µM]	28.0%
Cc1nnc(SCC(=O)N2CCN(S(=O)(=O)c3ccccc3)CC2)[nH]c1=O	?	-8.9	8.8%	-1.4%	-48.2%	35.6%
CCC(=O)OCCNc1cc(SCCC(=O)OC)c2nonc2c1[N+](=O)[O-]	-7.6%	-6.6	-7.8%	-16.2%[57.1 µM]	12.6µM*	12.4%[57 µM]
O=C(c1cc(C(F)(F)F)cc(C(F)(F)F)c1)N1CCC2(CC1)CN(c1ccccn1)C2	·	·	·	·	7.4%[12.7 µM]	·
CCN(CC)S(=O)(=O)c1cccc(C(=O)Nc2ccc(S(=O)(=O)NC3=NCCCCC3)cc2)c1	-5.3%	-4.5	0.9%	-17.2%	15.8µM*	3.4%
CCOc1ccc(/C=C2\SC(=S)N(NS(=O)(=O)c3ccccc3)C2=O)cc1OC	-13.2%	-5.2	?	?	·	-8.6%
COCc1nnc(NC(=O)CCc2ccc(OC)cc2)s1	·	-1.0	-10.2%	6.1%	·	49.8%
O=C(O)COc1ccccc1/C=N/NC(=O)CSc1nc2ccccc2n1Cc1ccccc1Cl	-11.2%	-8.5	70.8µM*	?	?	0.6%
Cc1nc(N)nc(C)c1Cc1ccccc1	1.1%	-0.9	17.4%	-3.8%	12.6%	66.7%
O=C(O)c1ccc(N/N=C/c2ccc(C(F)(F)F)cc2)cc1	-16.8%	9.3	?	-34.9%	35.5µM*	-7.2%
CC(C)(C)c1ccc(OCC(=O)OCCNC(=O)c2cccnc2)cc1	7.7%	-2.5	4.8%	-22.5%	50.1µM*	35.7%
Cc1cc(NC(=O)CSc2ccc(F)cc2)no1	·	4.8	-9.8%	-4.2%	15.6%[59 µM]	42.4%
Cc1c(C(=O)Nc2ccc3c(c2)OCCO3)cnn1C	·	-23.6	4.6%	-8.9%	15.6%[59 µM]	28.8%
COc1ccc(CNC(=O)CC(c2ccc(OC)cc2)N2Cc3ccccc3C2=O)cc1 (stereo not given)	·	·	3.1%	-19.9%	4.2%[59 µM]	26.9%
CCN(c1ccccc1)S(=O)(=O)c1ccc(OC)c(NC(=O)CCc2nc3ccccc3c(=O)[nH]2)c1	-3.8%	2.6	-0.9%	-15.2%	44.7µM*	11.0%
CCN1CCC[C@H]1CNC(=O)c1cc(S(N)(=O)=O)ccc1OC	·	·	-6.0%	·	-14.3%[59 µM]	·
CSC1=NC2(CCN(C(=O)NC3CCCCC3)CC2)N=C1c1ccc(C)cc1	·	·	12.4%[57.1 µM]	-23.6%	9.3%[59 µM]	1.5%
CC(Sc1ccc2c(c1)OCCO2)C(=O)Nc1ccc(N2CCOCC2)cc1 (stereo not given)	22.4%	-7.7	-10.2%	-7.3%	50.1µM*	23.6%
NC(N)=NCCC[C@H](NC(=O)[C@@H](N)Cc1ccc(O)cc1)C(=O)O	·	·	·	·	47.9%[59 µM]	·
O=C(Cn1c(-c2cccs2)cc2cc(Cl)ccc21)N1CCCCC1	·	·	6.0%	-5.6%	-4.3%[59 µM]	15.4%
CN(C)c1ccc(CNc2ncc(Br)cc2Br)cc1	?	9.7	14.1µM*	20µM*	39.8µM*	-66.3%
COc1cc(C(c2nnnn2C(C)(C)C)N2CCN(c3nc4ccccc4s3)CC2)ccc1O (stereo not given)	-1.2%	-5.6	?	?	2.24µM*	?
CCN(CC)c1nc2c3c(nc4c(c3c1C#N)CC(=O)N4c1ccc(Cl)cc1)NC(C)=N2	-9.3%	?	-3.8%	-22.8%	35.5µM*	4.9%
O=C(Nc1ccc2ccccc2c1)[C@@H]1C[C@H]1[C@@H](NP(=O)(c1ccccc1)c1ccccc1)c1ccccc1	-13.0%	-7.0	-33.1%	-27.5%	50.1µM*	22.5%
SMILES	L3MBTL1 block	PI5P4Ka inh	BAZ2B block	JMJD2A Tudor	G9a block	HP1b chromo inh
CCN1/C(=C\C=C(C(C)=O)C(C)=O)Sc2ccccc21	·	2.2	?	-29.9%	50.1µM*	-4.8%
CC(C)c1ccc(S(=O)(=O)c2nnn3c2nc(N2CCOCC2)c2sccc23)cc1	·	·	-2.9%	0.7%	12.0%[59 µM]	86.3%
COc1ccc(-c2nc(C)c(CCNC(=O)c3cccc(C)c3)s2)cc1OC	·	·	-1.6%	-21.9%	14.5%[59 µM]	8.1%[57 µM]
CC(C)(C)OC(=O)N[C@@H](Cc1ccccc1)c1nnc(SCC(=O)O)o1	1.7%	·	-31.4%	-25.7%	?	17.5%
COc1cccc(C(Nc2ccccc2)c2ccc3ccc(C)nc3c2O)c1 (stereo not given)	·	-3.3	·	·	·	·
C/C(=N\Nc1nc(C(C)(C)C)cs1)c1ccc(O)cc1	-7.1%	2.3	?	?	31.6µM*	-22.0%
Cc1ccc(-c2cc(-c3n[nH]c(=S)n3C)c3ccccc3n2)cc1	-9.8%	-26.4	?	?	2µM*	-29.8%
O=C(COc1ccc2ccccc2c1)NC1CC(=O)N(c2cccc(F)c2)C1 (stereo not given)	·	·	-4.2%	-5.8%	4.8%[59 µM]	47.8%
Cc1ccc(S(=O)(=O)N2CCN(C(=O)c3sccc3C)CC2)cc1	4.9%	3.1	?	-4.1%	?	18.5%
O=C1C(NS(=O)(=O)c2cccs2)=C(N2CCN(Cc3ccccc3)CC2)C(=O)c2ccccc21	?	-0.9	12.6µM*	14.1µM*	12.6µM*	15.8µM*
CCc1cc(SC#N)cc(CC)c1NC(=O)CCl	-10.2%	6.6	1.7%	-2.2%	50.1µM*	46.0%
c1ccc(CN2CCN(CCOCCOc3ccc4c(c3)CCC4)CC2)cc1	-5.8%	2.2	?	0.794µM*	·	?
CN1CCN(CCCN2c3ccccc3Sc3ccccc32)CC1	·	·	·	·	28.2µM*	·
COc1ccc(S(=O)(=O)N2CCC(C(=O)N[C@H](C(=O)NCc3ccco3)C(C)C)CC2)cc1	·	-9.4	-3.2%	-4.6%	·	35.9%
COC(=O)N1CCC2(CC1)CN(c1ccccc1)C2	·	·	·	·	18.7%[12.7 µM]	·
CC(=O)N1CCC(N(Cc2ccco2)C(=O)Nc2ccc(Br)cc2F)CC1	·	·	1.2%	-3.0%	-0.1%[59 µM]	28.0%
O=C(NCc1ccc(Cl)cc1)C(=O)Nc1nccs1	9.1%	-3.4	-12.8%	-7.5%[11.4 µM]	50.1µM*	21.1%
COCCNCc1ccc(Cl)cc1Cl	-2.0%	6.2	-22.6%	-6.9%	?	72.4%
CN(Cc1ccco1)C(=O)CSc1nc(C2CC2)n(-c2ccccc2)n1	-10.4%	-24.1	?	-19.3%	31.6µM*	31.1%
